Compounds without any hit were thinned out: in the full panel of roughly 83,000, 20% have a hit.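 96-well plates, one dose, 48 hours. Percent growth reported; active if below 10.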 Activity calls are given as the source filed them.
These molecules were tested on SN12C renal (assay: NCI-60 one-dose screen, 48 h (100 = growth as untreated, 0 = no growth, -100 = all killed)). Details: 10 µM unless noted.

SMILES	growth
c1ccc2c(Cc3csc4ccccc34)csc2c1	97.1% (inactive)
COc1ccc(-c2[nH]nc(N)c2-c2cc(OC)c(OC)c(OC)c2)cc1	33% (inactive)
Cc1nc2ccc(Nc3nc(NCCN4CCOCC4)nc(Nc4ccc(F)cc4)n3)cc2n1Cc1ccccc1	61.8% (inactive)
COc1ccc(C2CC(c3ccc(Nc4ccnc5cc(Cl)ccc45)cc3)=NN2c2ccccc2)cc1 (stereo not drawn)	91.9% (inactive)
CCCCn1c(C)nc2cc(Nc3nc(Cl)nc4nc[nH]c34)ccc21	78.9% (inactive)
COc1ccc(C(=O)/C=C/c2cn(-c3ccccc3)nc2-c2cccc(Nc3ccnc4cc(Cl)ccc34)c2)cc1	89.8% (inactive)
Clc1ccc(Nc2ncnc3c2sc2ncccc23)c(Cl)c1	20.4% (inactive)
Nc1nonc1-c1nc2ccccc2n1Cc1ccc(F)cc1	62.4% (inactive)
CC(C)(C)c1ccc(Cn2c(-c3nonc3N)nc3ccccc32)cc1	73.6% (inactive)
COC1=CC(c2ccc[nH]2)=N/C1=C\c1[nH]c(C)c(C(=O)CCCCCCCCC(=O)O[C@H]2CC[C@H]3C4CCc5cc(O)ccc5C4CC[C@]23C)c1C (stereo partly drawn)	39.6% (inactive)
CCCOC(=O)C1c2cc3c(cc2CC(C)C1C(=O)OCCC)OCO3 (stereo not drawn)	104% (inactive)
Fc1ccc(-c2ccnc3nc(-c4ccncc4)nn23)cc1	110% (inactive)
COc1cc(C2CC(c3cccc(Nc4ccnc5cc(Cl)ccc45)c3)=NN2c2ccccc2)cc(OC)c1OC (stereo not drawn)	68.1% (inactive)
COc1cc(C2CC(c3ccc(Cl)cc3)=NN2C=O)ccc1OS(=O)(=O)c1ccc(C)cc1 (stereo not drawn)	97.1% (inactive)
NC(N)=N/N=C/c1ccccc1	103% (inactive)
COc1ccc(Nc2ncnc3c2sc2nc(C)cc(C)c23)cc1	99.7% (inactive)
Clc1ccc(-c2nc(Br)cn3ccnc23)cc1	86.5% (inactive)
CCCCCCCCCCCCCCCc1cc(O)ccc1[N+](=O)[O-]	75.5% (inactive)
CCOC(=O)c1ccccc1SC(C[N+](=O)[O-])c1ccccc1 (stereo not drawn)	93.4% (inactive)
COc1ccc(OC)c(Nc2nc(-c3c(C)nc4sccn34)cs2)c1	90.1% (inactive)

SMILES	growth
CC1=NOCC(=O)N1	102% (inactive)
CC(C)CC(NC(=O)OCC1c2ccccc2-c2ccccc21)C(=O)O (stereo not drawn)	104% (inactive)
COc1ccc(C2=Nn3c(nnc3-c3ccc(Cl)cc3N)SC2)cc1	99% (inactive)
Nc1c(C(=O)c2ccc(Br)cc2)sc2nc3c(cc12)CCCC3	90.7% (inactive)
O=C(N=Nc1c(Cl)c(O)c2ccccc2c1O)C(=O)Nc1cccc(C(F)(F)F)c1	13.2% (inactive)
CCCCn1c(C)nc2ccc(Nc3nc(Cl)nc4nc[nH]c34)cc21	74.6% (inactive)
Cc1cc(C)c2c(n1)sc1c(Nc3ccc(OCc4ccccc4)cc3)ncnc12	101% (inactive)
COc1ccc(/C=C2\CCCC3=C2N=C2SC(C)=NN2C3c2ccc(OC)c(OC)c2)cc1OC (stereo not drawn)	26.6% (inactive)
COc1cccc(Cn2c(-c3nonc3NC(C)=O)nc3ccccc32)c1	48.4% (inactive)
Cc1cc(C)c2c(n1)sc1c(Nc3ccc(Cl)cc3Cl)ncnc12	13.5% (inactive)
COc1cc(C(=O)/C=C/c2cn(-c3ccccc3)nc2-c2cccc(Nc3ccnc4cc(Cl)ccc34)c2)cc(OC)c1OC	90.9% (inactive)
O=c1c2sc3ncc(Cl)cc3c2nnn1-c1cccc(Cl)c1	74.3% (inactive)
Cc1ccc(C2CC(c3cccs3)=NN2c2ccc(S(N)(=O)=O)cc2)s1 (stereo not drawn)	98.3% (inactive)
COc1cc(C2C=C(C)N=C3SC=NN32)cc(OC)c1OC (stereo not drawn)	100% (inactive)
COc1ccc2cc(-c3nc(C)c(C(C)=O)c(-c4ccc(C)cc4)n3)ccc2c1	95.5% (inactive)
C=CCn1c(C)nc2cc(Nc3nc(N4CCOCC4)nc4nc[nH]c34)ccc21	84.3% (inactive)
O=C1C(Cl)=C(N/N=c2/[nH][nH]/c(=N/NC3=C(Cl)C(=O)c4ccccc4C3=O)c3ccccc23)C(=O)c2ccccc21	56.4% (inactive)
Cc1ccc2cc3c(NC(=O)c4cccnc4)nn(C)c3nc2c1	101% (inactive)
Cc1ccc(-c2nc3ccccc3c(=O)n2/N=C/c2cccc3ccccc23)cc1	82.3% (inactive)

The molecules below were run on UO-31 renal in the same assay as above. Details: 10 µM unless noted.

SMILES	growth
c1ccc2c(Cc3csc4ccccc34)csc2c1	47.5% (inactive)
COc1ccc(-c2[nH]nc(N)c2-c2cc(OC)c(OC)c(OC)c2)cc1	20.4% (inactive)
Cc1nc2ccc(Nc3nc(NCCN4CCOCC4)nc(Nc4ccc(F)cc4)n3)cc2n1Cc1ccccc1	37.3% (inactive)
COc1ccc(C2CC(c3ccc(Nc4ccnc5cc(Cl)ccc45)cc3)=NN2c2ccccc2)cc1 (stereo not drawn)	93.9% (inactive)
CCCCn1c(C)nc2cc(Nc3nc(Cl)nc4nc[nH]c34)ccc21	64.6% (inactive)
COc1ccc(C(=O)/C=C/c2cn(-c3ccccc3)nc2-c2cccc(Nc3ccnc4cc(Cl)ccc34)c2)cc1	86.6% (inactive)
Clc1ccc(Nc2ncnc3c2sc2ncccc23)c(Cl)c1	-11.7% (active)
Nc1nonc1-c1nc2ccccc2n1Cc1ccc(F)cc1	42.9% (inactive)
CC(C)(C)c1ccc(Cn2c(-c3nonc3N)nc3ccccc32)cc1	51.4% (inactive)
COC1=CC(c2ccc[nH]2)=N/C1=C\c1[nH]c(C)c(C(=O)CCCCCCCCC(=O)O[C@H]2CC[C@H]3C4CCc5cc(O)ccc5C4CC[C@]23C)c1C (stereo partly drawn)	-13.3% (active)
CCCOC(=O)C1c2cc3c(cc2CC(C)C1C(=O)OCCC)OCO3 (stereo not drawn)	65.7% (inactive)
Fc1ccc(-c2ccnc3nc(-c4ccncc4)nn23)cc1	84.5% (inactive)
COc1cc(C2CC(c3cccc(Nc4ccnc5cc(Cl)ccc45)c3)=NN2c2ccccc2)cc(OC)c1OC (stereo not drawn)	38% (inactive)
COc1cc(C2CC(c3ccc(Cl)cc3)=NN2C=O)ccc1OS(=O)(=O)c1ccc(C)cc1 (stereo not drawn)	85.2% (inactive)
NC(N)=N/N=C/c1ccccc1	88.3% (inactive)
COc1ccc(Nc2ncnc3c2sc2nc(C)cc(C)c23)cc1	91.5% (inactive)
Clc1ccc(-c2nc(Br)cn3ccnc23)cc1	40.3% (inactive)
CCCCCCCCCCCCCCCc1cc(O)ccc1[N+](=O)[O-]	58.6% (inactive)
CCOC(=O)c1ccccc1SC(C[N+](=O)[O-])c1ccccc1 (stereo not drawn)	99.4% (inactive)
COc1ccc(OC)c(Nc2nc(-c3c(C)nc4sccn34)cs2)c1	77.8% (inactive)

SMILES	growth
CC1=NOCC(=O)N1	96.5% (inactive)
CC(C)CC(NC(=O)OCC1c2ccccc2-c2ccccc21)C(=O)O (stereo not drawn)	94.2% (inactive)
COc1ccc(C2=Nn3c(nnc3-c3ccc(Cl)cc3N)SC2)cc1	83.4% (inactive)
Nc1c(C(=O)c2ccc(Br)cc2)sc2nc3c(cc12)CCCC3	89.7% (inactive)
O=C(N=Nc1c(Cl)c(O)c2ccccc2c1O)C(=O)Nc1cccc(C(F)(F)F)c1	38.7% (inactive)
CCCCn1c(C)nc2ccc(Nc3nc(Cl)nc4nc[nH]c34)cc21	57.8% (inactive)
Cc1cc(C)c2c(n1)sc1c(Nc3ccc(OCc4ccccc4)cc3)ncnc12	85.1% (inactive)
COc1ccc(/C=C2\CCCC3=C2N=C2SC(C)=NN2C3c2ccc(OC)c(OC)c2)cc1OC (stereo not drawn)	36.1% (inactive)
COc1cccc(Cn2c(-c3nonc3NC(C)=O)nc3ccccc32)c1	36% (inactive)
Cc1cc(C)c2c(n1)sc1c(Nc3ccc(Cl)cc3Cl)ncnc12	-8.56% (active)
COc1cc(C(=O)/C=C/c2cn(-c3ccccc3)nc2-c2cccc(Nc3ccnc4cc(Cl)ccc34)c2)cc(OC)c1OC	86.4% (inactive)
O=c1c2sc3ncc(Cl)cc3c2nnn1-c1cccc(Cl)c1	48.5% (inactive)
Cc1ccc(C2CC(c3cccs3)=NN2c2ccc(S(N)(=O)=O)cc2)s1 (stereo not drawn)	75.8% (inactive)
COc1cc(C2C=C(C)N=C3SC=NN32)cc(OC)c1OC (stereo not drawn)	99.5% (inactive)
COc1ccc2cc(-c3nc(C)c(C(C)=O)c(-c4ccc(C)cc4)n3)ccc2c1	72.9% (inactive)
C=CCn1c(C)nc2cc(Nc3nc(N4CCOCC4)nc4nc[nH]c34)ccc21	87.4% (inactive)
O=C1C(Cl)=C(N/N=c2/[nH][nH]/c(=N/NC3=C(Cl)C(=O)c4ccccc4C3=O)c3ccccc23)C(=O)c2ccccc21	54.7% (inactive)
Cc1ccc2cc3c(NC(=O)c4cccnc4)nn(C)c3nc2c1	78.6% (inactive)
Cc1ccc(-c2nc3ccccc3c(=O)n2/N=C/c2cccc3ccccc23)cc1	48.3% (inactive)

From PubChem BioAssay (NCI)
